# Screens: PubChem BioAssay, National Center for Advancing Translational Sciences (NCATS)
# Imprint erasure = induces erasure of genomic imprints in mouse ES cells; mouse ES Peg3-LacZ reporter, beta-gal luminescence, 40 h; Potency, µM (titrated, usually from 60.7 µM), for the others: at the highest dose activity change, positive = activation, actives largely listed as activators; hit rate 0.02% among 110,000; note: potency is the fitted concentration of half-maximal effect
#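 Readout: BetaGlo luminescence (5 min, room temp) for LacZ from the normally silent maternal Peg3 allele in female Peg3LacZ-Neo ES cells. Cells 300/well, 40 h, 37C, 5% CO2. Data normalized per plate to negative controls.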
# CRE-bla Fsk = modulators of forskolin-stimulated CRE signaling in CHO cells | CHO CRE-bla reporter (cAMP response element driving beta-lactamase), forskolin EC10, beta-lactamase ratio | Potency, µM (doses to about 38.2 µM), without a hit: top-dose activity change, negative = inhibition, hits mostly activators | hit rate 2.5% among 71,000; active = well fitted activation curve with a large enough effect in the signal ratio, with a control signal flat, not every such curve was filed as active; inconclusive = small, poorly fitted or top-dose-only effect, or effect the other way, or a change in a side signal; the % refers to the signal ratio; note: potency is the fitted concentration of half-maximal effect; % of control where 0% means no effect
#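 qHTS titration format; CRE-bla CHO reporter; stimulus EC10 NKH 477, a water-soluble forskolin. Read: CCF4 460/530 nm ratio. Potency expressed as AC50 for activators or inhibitors.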
# HBB splice mod = modulators of hemoglobin beta chain splicing. HBB splicing reporter cell assay, activation; EGFP reporter with mutant IVS2-654 intron; response scale: normalised to 500 nM splice-correcting PNA. Potency, µM (series often up to 46.1 µM), for the others: at the top dose activation, usual class: activators. hit rate 0.06% among 65,000. AID 925; note: potency is the fitted concentration of half-maximal effect; 0% is about no effect
#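 HeLa cells stably expressing EGFP interrupted by mutant beta-globin intron 2 (IVS2-654), 500/well in 2% FCS. Treated with compound for 2 days at 37C. Splicing correction scored as total well GFP intensity (488 nm excitation, 500-520 nm emission); 500 nM antisense PNA served as control.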
# IkB sig inh = inhibitors of IkB signaling in ABC-DLBCL cells | ABC-DLBCL IkBa-CBG/CBR dual luciferase ratio, 4 h; response scale: scaled: untreated 0%, proteasome inhibitor 100% | Potency, µM (doses to about 57.1 µM), for the others: at the highest dose IkBa stabilization activation | hit rate 0.04% among 110,000 | AID 445; active = well fitted curve in the direction sought with a large enough effect in the signal ratio, not every such curve was filed as active; inconclusive = small, poorly fitted or top-dose-only effect, or a change in a side signal; the % refers to the signal ratio;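 note: potency is the fitted concentration of half-maximal effect; the direction sought is a rising ratio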
#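 Curves were fitted separately to fusion (green), unfused (red) and ratio luminescence, then classed by r2, magnitude and activity. Cells: OCI-Ly3, 4 h compound plus doxycycline at 37C; 10 uM MG-132 defined full response.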
# Epigenetic mod = epigenetic modulators derepressing GFP locus in mouse cells; mouse C127i GFP locus derepression, cytometry, 30 h; Potency, µM (doses to about 46.1 µM), for the others: at the highest dose GFP derepression (activation); hit rate 0.09% among 68,000; note: % of control where 0% means no effect
#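 Read-out is the number of GFP-positive cells, scored as fluorescent objects 20 to 120 um wide, reflecting derepression of a silenced CMV-GFP reporter in murine C127i cells after 30 h compound exposure at 37 C.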
# CHO via 24h = CHO cell toxicity at 24 h by ATP luminescence | activity, negative = viability loss, % at 46.1 µM | shares compounds with CRE-bla Fsk | 120 tested, under 10 active | CRE-bla CHO viability, ATP luminescence, 24 h
# CHO via 40h = reduces CRE-bla CHO cell viability after 40 hours | 120 tested, under 10 active | shares compounds with CRE-bla Fsk | Potency, µM, inactives show max response, usual class: inhibitors | AID 906 | CRE-bla CHO viability, ATP luminescence, 40 h
# CRE-luc potent = confirmation of CRE signaling potentiators in HEK293 CREB reporter cells | shares compounds with CRE-bla Fsk | HEK293 CRE-luc2P, NKH477 EC10 potentiation, luminescence, 4 h | Potency, µM (top dose mostly 38.3 µM), for the others: at the highest dose activity, positive = activation, most hits filed as activators | hit rate 80% among 120 | AID 907
# * = called active by the depositor; u = inconclusive; x = no result given; [ ] = remark or other dose. The full list was thinned out, with hits kept by preference. Unless noted, calls come from the whole dose curve; as a rule, active = well fitted curve in the direction sought with a large enough effect; inconclusive = small, poorly fitted or top-dose-only effect, or another doubt; inactive = no such curve, though single readings can be large; an effect the other way counts as inactive or inconclusive.
SMILES,Imprint erasure,CRE-bla Fsk,HBB splice mod,IkB sig inh,Epigenetic mod,CHO via 24h,CHO via 40h,CRE-luc potent
O=C(Nc1ccc(-c2cn3ccsc3n2)cc1)c1ccc(F)c(S(=O)(=O)N2CCOCC2)c1,-25%,1.6µM*,2%,u,0%,u,-22%,2.8µM*
Cc1ccc2oc(C(=O)N(Cc3ccccc3F)C3CCS(=O)(=O)C3)c(C)c2c1 (centres undefined),-4%[10.9 µM],x,x,-1%,x,x,x,x
Cc1cc(C)n(-c2nc(Nc3ccccc3)nc(-n3nc(C)cc3C)n2)n1,-5%,12%,x,0%,3%,-2,-7%,u
COc1cccc(Nc2ncc3nc(-c4cccs4)c(=O)n(CCC#N)c3n2)c1,u,u,6%,0%[11.4 µM],u,x,x,x
CC[C@]1(O)C[C@@H]2CN(CCc3c([nH]c4ccccc34)[C@](C(=O)OC)(c3cc4c(cc3OC)N(C=O)[C@H]3[C@@](O)(C(=O)OC)[C@H](C(=O)OC)[C@@]5(CC)C=CCN6CC[C@]43[C@H]65)C2)C1,-28%,0.5µM*,x,1%,-1%,-22,u,8%
N#Cc1c(-c2ccco2)cc(C2CC2)nc1N,x,x,x,x,0%[20.6 µM],x,x,x
Cc1cc(NC(=O)CSc2nc3c([nH]c4ccccc43)c(=O)n2-c2ccccc2)no1,12%[10.9 µM],x,x,-2%,x,x,x,x
Cc1cc(-c2nnc3n2N=C(c2ccc(-c4ccccc4)cc2)CS3)n[nH]1,-29%,u,4%[0.369 µM],u,-5%,-30,u,1.6µM*
CC(=O)Nc1nonc1-c1nnc(SCC(=O)Nc2cc(C)ccc2C)n1-c1ccccc1,-9%[10.9 µM],x,x,u,x,x,x,x
COc1cc(C2NC(=O)NC(C)=C2C(=O)OC(C)(C)C)ccc1OCC(N)=O (centres undefined),-5%,-4%,x,-1%,-3%,7,-2%,13µM*
Cc1cc(Nc2ccc3ccccc3c2)n2ncnc2n1,x,x,x,x,-2%[20.6 µM],-17,-26%,-24%
Nc1nn(-c2ccccc2)nc1C(=O)OCc1ccccc1Br,-19%[10.9 µM],x,x,-2%,x,x,x,x
CC1(C)Cc2c(sc3nc(SCC#N)n(C4CCCCC4)c(=O)c23)CO1,x,x,x,x,-6%[20.6 µM],-11,-20%,0.63µM*
Cc1nc(SCC(=O)Nc2ccccc2)c2oc3ccccc3c2n1,-5%,0.5µM*,-1%[57.5 µM],1%,0%,-18,-18%,5µM*
O=C(c1cc(S(=O)(=O)N2CCOCC2)ccc1F)N1CCCc2ccccc21,-19%,-8%,3%,2%,-3%,2,-2%,18%
CCc1nc(SCC(=O)N2CCc3ccccc32)c2oc3ccccc3c2n1,4%,2%,3%[0.369 µM],0%,2%,9,-4%,14µM*
Fc1ccc(C2=Nn3c(Cc4ccccc4)nnc3SC2)cc1,-7%,16%,-5%,-1%,0%,-5,-10%,13µM*
Cc1nc(SCC(=O)N2CCCc3ccccc32)c2oc3ccccc3c2n1,3%,0.5µM*,-1%[0.369 µM],-1%,-2%,-17,-27%,4µM*
COc1ccc(CCNC(=O)c2ccc3c(c2)CCN3S(=O)(=O)c2ccc(Cl)cc2)cc1,-21%[10.9 µM],x,x,u,x,x,x,x
CCn1c(SCC(=O)Nc2ccc3c(c2)OCO3)nc2c1c(=O)n(C)c(=O)n2C,-3%,u,x,-2%,1%,x,x,x
CC(C)Cn1c(SCC(=O)NC(=O)Nc2ccc3c(c2)OCCO3)nc2ccccc2c1=O,0%,u,9%,6%,4%,x,x,x
CCOC(=O)c1ccccc1NC(=O)c1cc(S(=O)(=O)N2CCOCC2)ccc1F,-17%,10µM*,0%,1%,-3%,-16,-15%,13µM*
CCN(C(=O)c1cn(C)c(=O)c2cc(OC)c(OC)cc12)c1cc(OC)ccc1OC,-3%,29%,2%,1%,-1%,1,-8%,13µM*
Cc1ccc(C)c(N2CCN(S(=O)(=O)c3ccc4c(c3)OCCO4)CC2)c1,-17%,6%,x,u,0%,3,-17%,13µM*
CCSc1nc2ccccc2n1Cc1nc(N)nc(N(C)C)n1,-10%,u,0%,1%,0%,x,x,x
SMILES,Imprint erasure,CRE-bla Fsk,HBB splice mod,IkB sig inh,Epigenetic mod,CHO via 24h,CHO via 40h,CRE-luc potent
COc1ccc(CN2COc3ccc4c(-c5ccc(OC)cc5)cc(=O)oc4c3C2)cc1,-17%[10.9 µM],x,x,-1%,x,x,x,x
COc1ccc2c(C)c(CCC(=O)NCc3cccc(Cl)c3)c(=O)oc2c1,6%[10.9 µM],x,x,u,x,x,x,x
Cc1ccc(C(=O)c2sc(Nc3ccccc3F)c(S(=O)(=O)c3ccccc3)c2N)c(C)c1,-12%[10.9 µM],x,x,-1%,x,x,x,x
CN(C)c1nc(N)nc(CSc2n[nH]c(-c3ccccc3)n2)n1,-7%,1.6µM*,-1%,2%,-1%,-6,-28%,13µM*
CCCc1nn2c(=O)cc(COC(=O)c3ccc(NC(=O)c4cccs4)cc3)nc2s1,-10%[10.9 µM],x,x,-1%,x,x,x,x
COc1ccc(N2C(=O)C(CC(=O)Nc3ccc(Cl)cc3)N(Cc3ccc4c(c3)OCO4)C2=O)cc1 (centres undefined),-8%[10.9 µM],x,x,u,x,x,x,x
COc1ccc2[nH]c3nc(SC(C)C)nnc3c2c1,-30%,u,0%[57.5 µM],u,1%,x,x,x
COc1ccc(NC(=O)c2sc3nc4c(cc3c2N)CN(C(C)C)CC4)c(OC)c1,-7%[10.9 µM],x,x,u,x,x,x,x
COc1cccc(-c2cc(NCc3cccnc3)ncn2)c1,-27%,u,2%,-2%[11.4 µM],2%[9.22 µM],x,x,x
